According to PubChem BioAssay (NCI):
This is part of a sample that, as a whole, favours compounds with a hit. Of some 83,000 tested, about 20% had one in any assay.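 Single-concentration screen, 48 h exposure, 96-well plates. Endpoint: percent growth. Below 10 = active.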 A number with no mark means an inactive call. Active and inactive are the calls of the source.

Test system: NCI-H226 lung
Assay: NCI-60 one-dose screen, 48 h (100 = growth as untreated, 0 = no growth, -100 = all killed)
Settings: 10 µM
Description: Growth inhibition of the NCI-H226 human Non-Small Cell Lung tumor cell line is measured as a screen for anti-cancer activity. Cells are grown in 96 well plates and exposed to the test compound for 48 hours. Compounds are tested at a single concentration, which is 10^-5 M for most compounds. The reported endpoint is percent growth (GI% or GIPRCNT), where numbers from 0 - 100% represent growth inhibition, and numbers from -100% - 0 represent cell death. For example, a value of 40 represents 60% growth inhibition. A value of 0 means no net growth occurred over the course of the experiment. A value of -40 indicates 40% of cells at the beginning of the experiment died by the end of the experiment. A value of -100 means all cells are dead at the end of the experiment.
NCI-60 Human Tumor Cell Lines Screen was performed using the standard one-dose NCI protocol, which is described in more detail at https://dtp.cancer.gov/discovery_development/nci-60/default.htm.
Compounds with GIPRCNT values below 10 were considered active. Activity score was based on GIPRCNT using the following formula: […]
Score is 0 for GIPRCNT values of 100 or above, 50 for GIPRCNT values of 0, and 100 for GIPRCNT values of -100.

Question: With Cc1[nH]c2ccccc2c1/C=N/Nc1ncnc2sc3c(c12)CCN(CC(=O)OC(C)(C)C)C3 as the molecule, how does the growth read?
Answer: 98%

Question: Nc1ccccc1NC(=O)c1ccc(CCCC(=O)Nc2ccc(C3CC3N)cc2)cc1 (stereo not given) was tested. Which growth did it give?
Answer: 27.5%

Question: Which growth does the source give for COc1ccc(-c2n[nH]nc2-c2cc(OC)c(OC)c(OC)c2)cc1 here?
Answer: 63.2%

Question: Which growth does the source give for NC(N)=N/N=C(\N=Nc1ccccc1)c1ccc(Cl)cc1 here?
Answer: 82.3%

Question: For CCc1ccc(C2=NN(c3ccc(S(C)(=O)=O)cc3)C(=O)CC2)cc1, which growth is on record?
Answer: 69.1%

Question: For Clc1ccc(C2=NN=C3C(Cc4ccccc4)=Nc4ccccc4N3C2)cc1, which growth is on record?
Answer: 92.8%

Question: Which growth does the source give for COc1cc(/C=C/c2cc(/C=C/c3ccc(O)c(OC)c3)n(C(=O)Nc3ccc(C)cc3)n2)ccc1O here?
Answer: -0.891% (active)

Question: With COc1ccc(-c2cc(-c3ccccc3)nc(SCCCC(=O)NO)n2)cc1 as the molecule, how does the growth read?
Answer: -8.31% (active)

Question: With O=C(Cn1cc(CO)nn1)Nc1nc2ccccc2s1 as the molecule, how does the growth read?
Answer: 103%

Question: CCN(CC)CCCC(Nc1c2ccc(Cl)cc2nc2ccc(OC)cc12)c1ccc(F)cc1 (stereo not given) was tested. Which growth did it give?
Answer: 94.1%

Question: For COc1ccc2nc(Cl)c(Cn3nnc(Cc4ccccc4)n3)cc2c1, which growth is on record?
Answer: 39%

Question: For CCCc1nc(C(C)(C)O)c(C(=O)O)n1Cc1ccc(-c2ccccc2-c2nn[nH]n2)cc1, which growth is on record?
Answer: 103%

Question: Which growth does the source give for COc1ccc(/C(C#N)=C/c2ccccc2OC)cc1 here?
Answer: 64.8%

Question: For Nc1ncc(-c2cnn(C3CCNCC3)c2)cc1-c1nc2ccccc2o1, which growth is on record?
Answer: 15.8%

Question: Which growth does the source give for COc1cc(C2CC(c3ccccc3)=NN2C(C)=O)cc(OC)c1OC (stereo not given) here?
Answer: 82.1%

Question: How did the growth turn out when COc1cc2cc(Oc3ccc(NC(=O)c4ccc(Cl)c(C(F)(F)F)c4)cc3)c(C)nc2cc1OC was run?
Answer: 25.5%

Question: How did the growth turn out when O=C(CCCNC(=O)c1nc(-c2ccccc2)n(-c2ccccc2)n1)NO was run?
Answer: 85.6%

Question: Which growth does the source give for CN1C(C(=O)Nc2ccccn2)=C(O)c2sc(Cl)cc2S1(=O)=O here?
Answer: 106%

Question: NC1=CC(=O)C(=O)c2cccnc21 was tested. Which growth did it give?
Answer: 82.4%

Question: For COc1cc2cc(Oc3ccc(NC(=O)Nc4ccc(Cl)c(C(F)(F)F)c4)cc3)c(C)nc2cc1OC, which growth is on record?
Answer: 4.49% (active)

Question: O=C1/C=C/[C@@H](O)[C@@H]2C[C@@H](O)C[C@H]2/C=C/CCC[C@H](CCc2ccc(C(F)(F)F)cc2)O1 was tested. Which growth did it give?
Answer: 0.477% (active)

Question: O=C1c2c(c(=O)[nH]c3ccccc23)CCN1Cc1ccccc1 was tested. Which growth did it give?
Answer: 97.1%

Question: OC(CNc1ccnc2cc(Cl)ccc12)CNC1CCCCC1 (stereo not given) was tested. Which growth did it give?
Answer: 105%

Question: With COc1cc2c3c(n([C@H]4CCOC4)c(=O)c2cc1OC)-c1cc2c(cc1C3=O)OCO2 as the molecule, how does the growth read?
Answer: 20.8%

Question: Which growth does the source give for O=C(CCl)Oc1ccc(OC(=O)CCl)cc1 here?
Answer: 96.5%

Question: For COc1ccccc1-n1c(-c2csc(NC(C)=O)n2)n[nH]c1=S, which growth is on record?
Answer: 96.7%

Question: For O=C(CCl)Nc1ccc(Cc2ccc(NC(=O)CCl)cc2)cc1, which growth is on record?
Answer: -16.2% (active)

Question: For COc1cc(-c2csc(NC(=O)Nc3cc(C(F)(F)F)cc(C(F)(F)F)c3)n2)cc(OC)c1OC, which growth is on record?
Answer: 24.8%

Question: Which growth does the source give for CCN(CC)CCOc1cccc2c1C(=O)c1ccccc1C2=O here?
Answer: 93.8%

Question: Which growth does the source give for O=C(N/N=C/c1c(Cl)cccc1Cl)c1ccccc1Nc1cccc(C(F)(F)F)c1 here?
Answer: 99.4%

Question: COc1cc(C(=O)/C(C)=C/c2c[nH]c3ccccc23)cc(OC)c1OC was tested. Which growth did it give?
Answer: 61.7%

Question: With Cc1c(Cl)cccc1NC(=O)CN1CCOCC1 as the molecule, how does the growth read?
Answer: 106%

Question: Which growth does the source give for Cc1ccc(-n2nnnc2N)c(C)c1 here?
Answer: 115%

Question: With N#CC1=C(N)Oc2cc(N)ccc2C1c1cccnc1 (stereo not given) as the molecule, how does the growth read?
Answer: 101%

Question: With C[C@H]1[C@H](OC(=O)CCC(=O)O)O[C@@H]2O[C@]3(C)CC[C@H]4[C@H](C)CC[C@@H]1[C@@]24OO3 as the molecule, how does the growth read?
Answer: 59.5%

Question: CCn1c(SCc2ccc(C)cc2)nnc1-c1nn(-c2ccc(Cl)cc2Cl)c(-c2ccc(Cl)cc2)c1C was tested. Which growth did it give?
Answer: 11.6%

Question: COc1ccc2c(c1)C(CC(=O)NN)CCC2 (stereo not given) was tested. Which growth did it give?
Answer: 101%

Question: How did the growth turn out when COc1cc(C2C(C#N)=C(N)Oc3cc(O)ccc32)cc(OC)c1OC (stereo not given) was run?
Answer: 68.4%

Question: Which growth does the source give for O=C1c2c(c3c4ccccc4n(CCCCCCN4CCOCC4)c3c3[nH]c4ccccc4c23)C(=O)N1O here?
Answer: 66.7%

Question: COc1cc(/C=C2\CCCC3C2=Nc2ccccc2NC3c2cc(OC)c(OC)c(OC)c2)cc(OC)c1OC (stereo not given) was tested. Which growth did it give?
Answer: -38.4% (active)
